About 2,000 (36%) of roughly 5,500 compounds were called active. Roughly 18% stayed inconclusive and do not appear here. No stated cut-off is given here; in the data, active means normalized growth mostly below about 0.91 (no sharp cut-off); inconclusive means no clear call, values can overlap the other calls; inactive means mostly above about 0.92. Some of the results follow.
Assay: chemical genetic growth profiling, strain panel (AID 1159580);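 further: tested at 20 µM; growth read once vehicle control cultures reached saturation at 30 °C; 1 = growth at the plate median or of vehicle wells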
Conditions: growth OD

Measured: normalized growth

CC1(C)C2CC[C@]3(C)C(C(=O)C=C4[C@H]5C[C@@](C)(C(=O)O)CC[C@]5(C)CC[C@]43C)[C@@]2(C)CC[C@@H]1O (some centres not stated)
inactive: S. cerevisiae deletion strains, locus YJR075W, strain HOC1, stronger effect = lower value 1.05 | S. cerevisiae deletion strains, locus YKL009W, strain mrt4, stronger effect = lower value 0.921 | S. cerevisiae deletion strains, locus YKL068W, stronger effect = lower value 1.02 | S. cerevisiae deletion strains, locus YKL085W, strain MDH1 (second series), stronger effect = lower value 1.02 | S. cerevisiae deletion strains, locus YKL085W, strain MDH1, stronger effect = lower value 1.02 | S. cerevisiae deletion strains, locus YKL160W, strain elf1, stronger effect = lower value 0.95 | S. cerevisiae deletion strains, locus YKL190W, strain CNB1, stronger effect = lower value 1.04 | S. cerevisiae deletion strains, locus YKR001C, strain vps1, stronger effect = lower value 0.996 | S. cerevisiae deletion strains, locus YKR026C, strain gcn3, stronger effect = lower value 1.03 | S. cerevisiae deletion strains, locus YKR091W, strain srl3, stronger effect = lower value 1.01 | S. cerevisiae deletion strains, locus YLL026W, stronger effect = lower value 0.979 | S. cerevisiae deletion strains, locus YLL041C, strain sdh2, stronger effect = lower value 1.01 | S. cerevisiae deletion strains, locus YLR039C, strain RIC1, stronger effect = lower value 1.1 | S. cerevisiae deletion strains, locus YLR058C, strain SHM2, stronger effect = lower value 1.03 | S. cerevisiae deletion strains, locus YLR102C, strain apc9, stronger effect = lower value 1.01 | S. cerevisiae deletion strains, locus YLR113W, strain HOG1, stronger effect = lower value 1.01 | S. cerevisiae deletion strains, locus YLR221C, strain rsa3, stronger effect = lower value 0.917 | S. cerevisiae deletion strains, locus YLR258W, strain gsy2, stronger effect = lower value 0.953 | S. cerevisiae deletion strains, locus YLR262C, strain YPT6, stronger effect = lower value 1.04 | S. cerevisiae deletion strains, locus YLR268W, strain sec22, stronger effect = lower value 0.944 | S. cerevisiae deletion strains, locus YLR330W, strain CHS5, stronger effect = lower value 1.04 | S. cerevisiae deletion strains, locus YLR342W, strain FKS1 (second series), stronger effect = lower value 1.03 | S. cerevisiae deletion strains, locus YLR342W, strain FKS1, stronger effect = lower value 1.01 | S. cerevisiae deletion strains, locus YLR357W, strain rsc2, stronger effect = lower value 1.05 | S. cerevisiae deletion strains, locus YLR370C, strain arc18, stronger effect = lower value 1.01 | S. cerevisiae deletion strains, locus YLR371W, strain rom2, stronger effect = lower value 1 | S. cerevisiae deletion strains, locus YLR384C, strain iki3, stronger effect = lower value 1.02 | S. cerevisiae deletion strains, locus YLR418C, strain cdc73, stronger effect = lower value 1.03 | S. cerevisiae deletion strains, locus YML016C, strain PPZ1, stronger effect = lower value 1.05 | S. cerevisiae deletion strains, locus YML032C, strain rad52, stronger effect = lower value 0.991 | S. cerevisiae deletion strains, locus YML120C, strain ndi1, stronger effect = lower value 0.993 | S. cerevisiae deletion strains, locus YML124C, strain tub3, stronger effect = lower value 1.02 | S. cerevisiae deletion strains, locus YMR058W, strain fet3, stronger effect = lower value 0.984 | S. cerevisiae deletion strains, locus YMR078C, strain ctf18, stronger effect = lower value 1.01 | S. cerevisiae deletion strains, locus YMR125W, strain sto1, stronger effect = lower value 1.02 | S. cerevisiae deletion strains, locus YMR129W, stronger effect = lower value 1.01 | S. cerevisiae deletion strains, locus YMR223W, strain ubp8, stronger effect = lower value 0.994 | S. cerevisiae deletion strains, locus YMR231W, strain pep5, stronger effect = lower value 0.984 | S. cerevisiae deletion strains, locus YMR263W, strain SAP30, stronger effect = lower value 1.03 | S. cerevisiae deletion strains, locus YMR307W, strain GAS1, stronger effect = lower value 1.02 | S. cerevisiae deletion strains, locus YNL067W, strain RPL9B, stronger effect = lower value 0.98 | S. cerevisiae deletion strains, locus YNL128W, strain TEP1, stronger effect = lower value 1.04 | S. cerevisiae deletion strains, locus YNL153C, strain GIM3, stronger effect = lower value 0.982 | S. cerevisiae deletion strains, locus YNL183C, strain NPR1, stronger effect = lower value 0.946 | S. cerevisiae deletion strains, locus YNL209W, strain ssb2, stronger effect = lower value 0.971 | S. cerevisiae deletion strains, locus YNL233W, strain BNI4, stronger effect = lower value 1.03 | S. cerevisiae deletion strains, locus YNL248C, strain rpa49, stronger effect = lower value 0.926 | S. cerevisiae deletion strains, locus YNL250W, strain rad50, stronger effect = lower value 1.01 | S. cerevisiae deletion strains, locus YNL271C, strain bni1, stronger effect = lower value 1.01 | S. cerevisiae deletion strains, locus YNL298W, strain CLA4, stronger effect = lower value 0.965 | S. cerevisiae deletion strains, locus YNL307C, strain MCK1, stronger effect = lower value 1.02 | S. cerevisiae deletion strains, locus YNL322C, strain KRE1 (second series), stronger effect = lower value 1.01 | S. cerevisiae deletion strains, locus YNL322C, strain KRE1, stronger effect = lower value 1.05 | S. cerevisiae deletion strains, locus YNR049C, strain mso1, stronger effect = lower value 1.01 | S. cerevisiae deletion strains, locus YNR052C, strain pop2, stronger effect = lower value 0.999 | S. cerevisiae deletion strains, locus YOL006C, strain TOP1, stronger effect = lower value 1.09 | S. cerevisiae deletion strains, locus YOL012C, strain htz1 1.33 | S. cerevisiae deletion strains, locus YOL147C, strain pex11, stronger effect = lower value 1.02 | S. cerevisiae deletion strains, locus YOR001W, strain rrp6, stronger effect = lower value 1.01 | S. cerevisiae deletion strains, locus YOR061W, strain CKA2, stronger effect = lower value 1.04 | S. cerevisiae deletion strains, locus YOR069W, strain VPS5, stronger effect = lower value 1.04 | S. cerevisiae deletion strains, locus YOR080W, strain dia2, stronger effect = lower value 1.02 | S. cerevisiae deletion strains, locus YOR083W, strain WHI5, stronger effect = lower value 0.915 | S. cerevisiae deletion strains, locus YOR136W, strain idh2, stronger effect = lower value 1.01 | S. cerevisiae deletion strains, locus YOR144C, strain elg1, stronger effect = lower value 1.02 | S. cerevisiae deletion strains, locus YOR184W, strain ser1, stronger effect = lower value 0.898 | S. cerevisiae deletion strains, locus YOR231W, strain MKK1, stronger effect = lower value 1 | S. cerevisiae deletion strains, locus YOR265W, strain rbl2, stronger effect = lower value 0.995 | S. cerevisiae deletion strains, locus YOR290C, strain snf2, stronger effect = lower value 0.944 | S. cerevisiae deletion strains, locus YOR316C, strain cot1, stronger effect = lower value 1.01 | S. cerevisiae deletion strains, locus YPL055C, strain LGE1, stronger effect = lower value 1.05 | S. cerevisiae deletion strains, locus YPL240C, strain hsp82, stronger effect = lower value 0.97 | S. cerevisiae deletion strains, locus YPL241C, strain CIN2, stronger effect = lower value 1.05 | S. cerevisiae deletion strains, locus YPL256C, strain CLN2, stronger effect = lower value 1.03 | S. cerevisiae deletion strains, locus YPR119W, strain clb2, stronger effect = lower value 1.02 | S. cerevisiae deletion strains, locus YPR141C, strain kar3, stronger effect = lower value 1.02 | S. cerevisiae deletion strains, locus YPR163C, strain tif3, stronger effect = lower value 1.02 | S. cerevisiae deletion strains, locus YPR167C, strain met16, stronger effect = lower value 1.02 | S. cerevisiae deletion strains, strain wtn01, stronger effect = lower value 0.976 | S. cerevisiae strains, strain wild type, stronger effect = lower value 1.02
active: S. cerevisiae deletion strains, locus YLL001W, strain dnm1, stronger effect = lower value 0.867 | S. cerevisiae deletion strains, locus YLR027C, strain aat2, stronger effect = lower value 0.899 | S. cerevisiae deletion strains, locus YLR262C, strain YPT6 (second series), stronger effect = lower value 0.702 | S. cerevisiae deletion strains, locus YLR320W, strain mms22, stronger effect = lower value 0.871 | S. cerevisiae deletion strains, locus YMR205C, strain PFK2, stronger effect = lower value 0.843 | S. cerevisiae deletion strains, locus YNL071W, strain lat1, stronger effect = lower value 0.603 | S. cerevisiae deletion strains, locus YOR070C, strain gyp1, stronger effect = lower value 0.905 | S. cerevisiae deletion strains, locus YOR106W, strain vam3, stronger effect = lower value 0.76 | S. cerevisiae deletion strains, locus YOR270C, strain vph1, stronger effect = lower value 0.638 | S. cerevisiae deletion strains, locus YPL051W, strain arl3, stronger effect = lower value 0.892 | S. cerevisiae deletion strains, locus YPL078C, strain atp4, stronger effect = lower value 0.869 | S. cerevisiae deletion strains, locus YPL106C, strain sse1, stronger effect = lower value 1.17 [resistant]

From PubChem BioAssay AID1159580 (chemical genetic matrix, 2015)
